Source: ChEMBL document CHEMBL1961873, “Compounds: GSK PKIS; Assays: Nanosyn kinase panel” (2012)
“And” between values parts separate entries of the source, which are not always exact repeats. Equal values may be shown once.

Assays:
[1] = target: Tyrosine-protein kinase receptor UFO (Homo sapiens) (UniProt P30530); settings: at 1 µM
[2] = target: Tyrosine-protein kinase Blk (Homo sapiens) (UniProt P51451); settings: at 0.1 µM
[3] = target: Tyrosine-protein kinase Blk (Homo sapiens) (UniProt P51451); settings: at 1 µM
[4] = target: T1, Cytoplasmic tyrosine-protein kinase BMX (Homo sapiens) (UniProt P51813); settings: at 0.1 µM
T1 sequence (whole entry): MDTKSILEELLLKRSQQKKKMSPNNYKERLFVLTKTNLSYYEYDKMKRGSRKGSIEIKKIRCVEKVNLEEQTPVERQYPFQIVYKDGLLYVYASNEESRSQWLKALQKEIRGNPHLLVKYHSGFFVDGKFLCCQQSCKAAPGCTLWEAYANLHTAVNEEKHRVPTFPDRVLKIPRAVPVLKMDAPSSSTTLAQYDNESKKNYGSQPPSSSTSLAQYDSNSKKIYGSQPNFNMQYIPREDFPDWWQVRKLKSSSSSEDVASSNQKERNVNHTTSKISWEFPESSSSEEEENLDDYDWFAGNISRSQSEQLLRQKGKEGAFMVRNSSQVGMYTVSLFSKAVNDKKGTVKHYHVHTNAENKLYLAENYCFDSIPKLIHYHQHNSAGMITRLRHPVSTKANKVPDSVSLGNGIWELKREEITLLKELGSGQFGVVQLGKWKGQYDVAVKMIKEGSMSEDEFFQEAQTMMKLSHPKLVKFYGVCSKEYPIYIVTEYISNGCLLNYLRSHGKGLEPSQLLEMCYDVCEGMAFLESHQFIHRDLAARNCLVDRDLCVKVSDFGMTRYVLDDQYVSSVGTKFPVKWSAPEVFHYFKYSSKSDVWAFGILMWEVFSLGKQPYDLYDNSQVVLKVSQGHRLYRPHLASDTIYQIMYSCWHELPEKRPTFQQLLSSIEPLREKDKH

[5] = target: T1, Cytoplasmic tyrosine-protein kinase BMX (Homo sapiens); settings: at 1 µM
[6] = target: Protein-tyrosine kinase 6 (Homo sapiens) (UniProt Q13882); settings: at 0.1 µM
[7] = target: Protein-tyrosine kinase 6 (Homo sapiens) (UniProt Q13882); settings: at 1 µM
[8] = target: Tyrosine-protein kinase BTK (Homo sapiens) (UniProt Q06187); settings: at 0.1 µM
[9] = target: Tyrosine-protein kinase BTK (Homo sapiens) (UniProt Q06187); settings: at 1 µM
[10] = target: Tyrosine-protein kinase CSK (Homo sapiens) (UniProt P41240); settings: at 0.1 µM
[11] = target: Tyrosine-protein kinase CSK (Homo sapiens) (UniProt P41240); settings: at 1 µM
[12] = target: T2, Discoidin domain-containing receptor 2 (Homo sapiens) (UniProt Q16832); settings: at 0.1 µM
T2 sequence (whole entry): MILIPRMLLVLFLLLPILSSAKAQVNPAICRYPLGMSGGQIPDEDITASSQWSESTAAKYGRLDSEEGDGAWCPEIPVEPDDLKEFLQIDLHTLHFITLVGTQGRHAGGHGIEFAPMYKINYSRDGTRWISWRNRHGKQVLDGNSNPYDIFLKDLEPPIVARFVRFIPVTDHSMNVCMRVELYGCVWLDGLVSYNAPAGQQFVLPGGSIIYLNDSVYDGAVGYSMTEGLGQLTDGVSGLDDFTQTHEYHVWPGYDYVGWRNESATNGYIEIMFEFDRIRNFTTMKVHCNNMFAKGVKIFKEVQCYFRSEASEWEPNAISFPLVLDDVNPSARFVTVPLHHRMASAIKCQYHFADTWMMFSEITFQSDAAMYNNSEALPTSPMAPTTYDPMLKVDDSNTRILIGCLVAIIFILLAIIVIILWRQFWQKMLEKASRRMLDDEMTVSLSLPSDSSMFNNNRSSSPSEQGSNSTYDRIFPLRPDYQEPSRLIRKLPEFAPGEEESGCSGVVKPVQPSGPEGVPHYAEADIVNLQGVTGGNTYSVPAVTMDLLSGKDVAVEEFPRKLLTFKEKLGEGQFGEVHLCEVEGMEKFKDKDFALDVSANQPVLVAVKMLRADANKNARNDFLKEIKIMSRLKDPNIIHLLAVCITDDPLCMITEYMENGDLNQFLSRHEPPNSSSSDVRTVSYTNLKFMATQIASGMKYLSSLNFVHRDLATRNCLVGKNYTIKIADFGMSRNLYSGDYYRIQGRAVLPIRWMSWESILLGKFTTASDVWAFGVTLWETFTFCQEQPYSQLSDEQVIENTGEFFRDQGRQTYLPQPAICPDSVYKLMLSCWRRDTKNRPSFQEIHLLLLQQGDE

[13] = target: T2, Discoidin domain-containing receptor 2 (Homo sapiens); settings: at 1 µM
[14] = target: Epidermal growth factor receptor (Homo sapiens) (UniProt P00533); settings: at 0.1 µM
[15] = target: Epidermal growth factor receptor (Homo sapiens) (UniProt P00533); settings: at 1 µM
[16] = test system: Epidermal growth factor receptor (Homo sapiens), P00533 [L858R]; settings: at 0.1 µM
[17] = test system: Epidermal growth factor receptor (Homo sapiens), P00533 [L858R]; settings: at 1 µM
[18] = test system: Epidermal growth factor receptor (Homo sapiens), P00533 [L861Q]; settings: at 0.1 µM
[19] = test system: Epidermal growth factor receptor (Homo sapiens), P00533 [L861Q]; settings: at 1 µM
[20] = test system: Epidermal growth factor receptor (Homo sapiens), P00533 [T790M]; settings: at 0.1 µM

Chain of Epidermal growth factor receptor (Homo sapiens), P00533 [L861Q] (P00533 whole entry L861Q): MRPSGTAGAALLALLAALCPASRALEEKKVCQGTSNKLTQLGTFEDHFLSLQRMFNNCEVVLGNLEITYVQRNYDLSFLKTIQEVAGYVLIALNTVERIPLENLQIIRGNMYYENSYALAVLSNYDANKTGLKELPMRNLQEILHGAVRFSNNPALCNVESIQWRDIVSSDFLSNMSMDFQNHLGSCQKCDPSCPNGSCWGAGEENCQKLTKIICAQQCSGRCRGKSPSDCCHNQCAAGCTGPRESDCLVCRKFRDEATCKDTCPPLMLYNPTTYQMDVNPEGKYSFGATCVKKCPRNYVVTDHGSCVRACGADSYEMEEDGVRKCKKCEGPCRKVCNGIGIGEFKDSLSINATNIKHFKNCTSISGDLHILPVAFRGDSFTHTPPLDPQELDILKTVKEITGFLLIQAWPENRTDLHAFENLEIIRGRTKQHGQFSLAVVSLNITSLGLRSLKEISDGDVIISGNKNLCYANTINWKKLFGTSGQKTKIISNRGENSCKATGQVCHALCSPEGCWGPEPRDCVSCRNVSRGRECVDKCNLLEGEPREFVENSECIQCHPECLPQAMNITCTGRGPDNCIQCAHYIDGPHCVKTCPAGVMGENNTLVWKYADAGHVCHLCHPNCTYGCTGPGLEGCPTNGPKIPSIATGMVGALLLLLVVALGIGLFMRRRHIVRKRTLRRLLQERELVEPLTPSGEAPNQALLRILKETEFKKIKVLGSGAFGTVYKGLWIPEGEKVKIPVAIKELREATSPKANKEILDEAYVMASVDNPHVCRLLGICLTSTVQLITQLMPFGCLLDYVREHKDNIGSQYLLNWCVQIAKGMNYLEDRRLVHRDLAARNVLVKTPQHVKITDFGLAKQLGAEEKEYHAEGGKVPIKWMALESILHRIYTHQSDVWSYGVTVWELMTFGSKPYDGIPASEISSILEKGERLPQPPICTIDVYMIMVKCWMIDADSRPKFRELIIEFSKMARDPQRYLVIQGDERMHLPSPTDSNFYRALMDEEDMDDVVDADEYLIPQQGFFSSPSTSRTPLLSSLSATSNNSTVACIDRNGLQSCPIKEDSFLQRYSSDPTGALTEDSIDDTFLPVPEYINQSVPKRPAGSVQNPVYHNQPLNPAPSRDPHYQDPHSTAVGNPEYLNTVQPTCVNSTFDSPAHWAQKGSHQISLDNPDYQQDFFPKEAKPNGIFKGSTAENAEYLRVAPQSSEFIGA
Chain of Tyrosine-protein kinase Blk (Homo sapiens) (P51451 2-505 limits assumed): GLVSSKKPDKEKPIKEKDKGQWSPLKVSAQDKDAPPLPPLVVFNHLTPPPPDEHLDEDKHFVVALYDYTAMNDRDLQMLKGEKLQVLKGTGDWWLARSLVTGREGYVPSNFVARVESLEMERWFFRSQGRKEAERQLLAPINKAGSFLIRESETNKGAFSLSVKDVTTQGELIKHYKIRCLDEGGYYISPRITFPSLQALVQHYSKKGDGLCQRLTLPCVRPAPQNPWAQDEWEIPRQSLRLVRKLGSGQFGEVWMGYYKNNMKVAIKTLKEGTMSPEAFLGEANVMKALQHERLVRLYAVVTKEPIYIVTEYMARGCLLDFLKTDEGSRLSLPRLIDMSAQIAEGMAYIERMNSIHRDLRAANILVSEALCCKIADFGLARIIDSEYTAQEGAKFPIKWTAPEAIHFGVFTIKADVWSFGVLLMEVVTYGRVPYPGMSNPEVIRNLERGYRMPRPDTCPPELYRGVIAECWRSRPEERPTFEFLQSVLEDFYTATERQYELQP
Chain of Epidermal growth factor receptor (Homo sapiens) (P00533 whole entry): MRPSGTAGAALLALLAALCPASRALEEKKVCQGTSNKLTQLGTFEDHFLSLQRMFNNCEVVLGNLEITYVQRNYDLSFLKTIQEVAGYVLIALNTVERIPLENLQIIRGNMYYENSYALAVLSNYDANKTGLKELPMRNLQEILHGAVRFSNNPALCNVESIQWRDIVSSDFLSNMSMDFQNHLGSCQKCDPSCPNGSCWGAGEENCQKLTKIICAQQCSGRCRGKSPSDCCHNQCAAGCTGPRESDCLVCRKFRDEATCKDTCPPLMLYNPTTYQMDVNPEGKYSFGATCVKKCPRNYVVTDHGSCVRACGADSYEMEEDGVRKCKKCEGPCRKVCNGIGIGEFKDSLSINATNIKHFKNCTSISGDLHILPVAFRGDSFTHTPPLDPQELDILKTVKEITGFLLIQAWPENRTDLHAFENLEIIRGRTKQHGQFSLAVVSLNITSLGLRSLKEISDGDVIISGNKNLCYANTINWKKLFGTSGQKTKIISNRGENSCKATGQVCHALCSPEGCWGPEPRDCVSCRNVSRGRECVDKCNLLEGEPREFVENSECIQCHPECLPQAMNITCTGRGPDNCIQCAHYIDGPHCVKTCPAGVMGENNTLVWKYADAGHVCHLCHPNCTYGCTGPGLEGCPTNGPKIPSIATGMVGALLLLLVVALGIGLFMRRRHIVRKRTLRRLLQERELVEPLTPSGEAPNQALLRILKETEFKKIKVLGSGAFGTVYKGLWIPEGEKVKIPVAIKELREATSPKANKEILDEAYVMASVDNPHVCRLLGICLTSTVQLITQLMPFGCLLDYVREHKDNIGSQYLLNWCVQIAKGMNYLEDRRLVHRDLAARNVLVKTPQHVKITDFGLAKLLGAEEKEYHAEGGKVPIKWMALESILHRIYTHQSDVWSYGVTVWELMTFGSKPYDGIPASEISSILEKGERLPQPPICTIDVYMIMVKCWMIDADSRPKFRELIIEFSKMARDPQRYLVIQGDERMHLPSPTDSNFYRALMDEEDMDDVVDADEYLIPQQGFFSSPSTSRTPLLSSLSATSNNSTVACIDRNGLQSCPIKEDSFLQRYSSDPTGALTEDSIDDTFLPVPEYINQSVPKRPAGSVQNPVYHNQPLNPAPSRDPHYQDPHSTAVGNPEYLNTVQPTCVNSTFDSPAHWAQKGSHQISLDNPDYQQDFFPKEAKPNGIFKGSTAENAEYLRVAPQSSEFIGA
Chain of Tyrosine-protein kinase receptor UFO (Homo sapiens) (P30530 whole entry): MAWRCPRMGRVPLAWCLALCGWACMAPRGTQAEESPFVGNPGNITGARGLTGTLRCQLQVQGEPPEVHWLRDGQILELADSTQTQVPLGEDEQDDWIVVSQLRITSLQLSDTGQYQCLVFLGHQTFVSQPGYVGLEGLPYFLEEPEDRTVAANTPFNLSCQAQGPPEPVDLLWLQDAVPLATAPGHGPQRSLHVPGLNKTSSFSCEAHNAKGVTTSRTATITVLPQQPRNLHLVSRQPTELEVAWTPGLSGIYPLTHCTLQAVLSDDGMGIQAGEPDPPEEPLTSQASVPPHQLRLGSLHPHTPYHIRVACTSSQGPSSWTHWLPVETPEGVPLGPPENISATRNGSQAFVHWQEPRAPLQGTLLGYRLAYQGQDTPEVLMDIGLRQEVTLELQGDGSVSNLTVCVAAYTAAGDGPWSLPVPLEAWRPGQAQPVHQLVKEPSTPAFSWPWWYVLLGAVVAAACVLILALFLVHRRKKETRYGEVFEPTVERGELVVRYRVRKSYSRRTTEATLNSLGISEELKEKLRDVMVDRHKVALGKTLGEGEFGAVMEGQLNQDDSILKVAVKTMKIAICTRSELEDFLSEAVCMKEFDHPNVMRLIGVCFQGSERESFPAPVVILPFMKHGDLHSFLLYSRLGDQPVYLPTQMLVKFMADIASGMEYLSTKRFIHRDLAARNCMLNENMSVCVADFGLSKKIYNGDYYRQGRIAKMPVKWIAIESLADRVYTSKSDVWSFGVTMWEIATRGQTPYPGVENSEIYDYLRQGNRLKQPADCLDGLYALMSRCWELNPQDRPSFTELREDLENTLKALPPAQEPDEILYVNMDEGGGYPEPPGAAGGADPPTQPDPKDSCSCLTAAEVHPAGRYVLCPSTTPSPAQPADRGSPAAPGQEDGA
Chain of Tyrosine-protein kinase CSK (Homo sapiens) (P41240 2-450 limits assumed): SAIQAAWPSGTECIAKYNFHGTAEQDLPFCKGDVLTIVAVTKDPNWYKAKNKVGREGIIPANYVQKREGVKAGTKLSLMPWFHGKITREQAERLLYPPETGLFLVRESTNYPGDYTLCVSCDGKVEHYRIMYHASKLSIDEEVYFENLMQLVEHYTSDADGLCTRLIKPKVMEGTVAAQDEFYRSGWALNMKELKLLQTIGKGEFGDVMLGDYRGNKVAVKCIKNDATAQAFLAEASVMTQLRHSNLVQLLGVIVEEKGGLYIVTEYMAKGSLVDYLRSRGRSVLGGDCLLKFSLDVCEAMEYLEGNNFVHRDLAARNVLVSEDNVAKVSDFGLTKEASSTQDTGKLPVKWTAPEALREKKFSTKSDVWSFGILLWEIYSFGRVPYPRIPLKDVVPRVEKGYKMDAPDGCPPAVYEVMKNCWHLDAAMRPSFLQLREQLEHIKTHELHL
Chain of Protein-tyrosine kinase 6 (Homo sapiens) (Q13882 whole entry, looked up): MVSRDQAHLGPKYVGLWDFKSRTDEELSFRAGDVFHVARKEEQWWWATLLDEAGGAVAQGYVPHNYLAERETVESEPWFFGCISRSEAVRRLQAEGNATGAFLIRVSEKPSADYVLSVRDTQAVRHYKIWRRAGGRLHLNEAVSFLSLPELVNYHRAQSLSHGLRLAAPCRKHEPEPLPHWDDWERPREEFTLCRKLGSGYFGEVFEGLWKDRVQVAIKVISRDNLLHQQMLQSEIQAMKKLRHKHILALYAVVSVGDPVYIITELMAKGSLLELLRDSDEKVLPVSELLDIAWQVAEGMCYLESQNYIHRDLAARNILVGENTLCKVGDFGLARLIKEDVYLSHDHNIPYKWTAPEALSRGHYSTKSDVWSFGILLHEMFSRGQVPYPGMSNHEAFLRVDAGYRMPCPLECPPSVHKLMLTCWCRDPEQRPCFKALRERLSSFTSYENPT

| Structure (SMILES) | inhibition [1] | inhibition [2] | inhibition [3] | inhibition [4] | inhibition [5] | inhibition [6] | inhibition [7] | inhibition [8] | inhibition [9] | inhibition [10] | inhibition [11] | inhibition [12] | inhibition [13] | inhibition [14] | inhibition [15] | inhibition [16] | inhibition [17] | inhibition [18] | inhibition [19] | inhibition [20] |
| --- | --- | --- | --- | --- | --- | --- | --- | --- | --- | --- | --- | --- | --- | --- | --- | --- | --- | --- | --- | --- |
| Nc1nonc1-c1nc2cnccc2n1C1CC1 | 0.16% and -1.32% | 2.66% and -2.38% | 4.59% and -2.3% | 6.52% and -2.61% | 4.75% and 2.31% | 5.31% and 2.92% | 3.69% and 2.66% | 1.67% and -4.68% | 1.98% and -4.91% | 3.81% and 3.48% | 2.08% and 1.45% | 1.46% and 1.25% | 2.24% and 0.96% | 1.3% and -3.46% | 4.4% and -3.77% | 1.41% and 2.54% | 0.67% and 3.32% | 4% and 2.76% | -0.36% and -1.27% | 1.58% and 0.88% |
| CC1=C(C(=O)Nc2ccc3[nH]ncc3c2)C(c2ccc(F)cc2)N=C(c2ccc(C(F)(F)F)nc2)N1 (stereo not given) | -0.71% | 2.98% | 3.72% | -0.04% | 3.01% | 2.13% | 3.49% | 0.06% | 0.16% | 1.42% | 6.65% | 1.54% | 6.22% | 3.43% | 7.73% | 4.85% | 6.69% | 2.32% | 2.72% | 0.14% |
| Cc1nnc(-c2cccc(-c3ccc(C(=O)NCC4CC4)cc3)c2)o1 | -8.4% | 3.6% | 1.41% | -0.51% | 5.89% | 6.64% | 7.36% | 0.03% | 1.05% | 7.99% | 7.37% | 2.21% | 3.42% | 1.17% | 3.25% | 2.9% | 6.91% | 3.75% | 5.65% | 3.93% |
| NS(=O)(=O)c1ccc(N/N=C2\C(=O)Nc3ccc(C(=O)NCc4ccncc4)cc32)cc1 | -5.22% | 2.64% | 13.4% | -3.52% | 4.33% | 1.97% | 4.41% | 0.85% | 0.4% | 2.94% | 7.78% | -0.45% | 3.57% | -0.63% | 5.5% | 6.1% | 4.21% | 4.5% | 4.52% | 2.35% |
| Cc1cc(O)cc(C)c1/C=C/c1cncc(C(N)=O)c1 | -0.54% | 3.77% | 23% | 5.58% | 37.5% | 22.2% | 72.8% | -0.17% | 2.64% | 4.27% | 25.5% | 2.69% | 9.65% | 6.97% | 11.2% | 3.98% | 18.9% | 3.84% | 5.76% | 1.27% |
| NS(=O)(=O)c1cccc(N/C=C2\C(=O)Nc3ccccc32)c1 | -2.91% | 2.39% | 8.59% | 2.23% | 5.84% | 3.79% | 5.69% | 0.73% | -0.4% | 3.86% | -0.23% | 4.35% | 6% | 5.8% | 9.72% | 2.03% | 3.12% | 2.12% | 2.32% | 2.62% |
| COc1c(C(N)=O)cc(-c2ccc(Cl)cc2)cc1-c1ccc(S(N)(=O)=O)cc1 | -6.03% | 1.95% | 3.34% | 4.08% | 6.04% | 3.21% | 4.09% | -1.27% | -0.85% | 3.55% | 4.45% | 1.62% | 2.64% | 1.55% | 2.79% | 2.2% | 8.48% | 2.27% | 5.74% | 1.41% |
| COc1ccccc1-c1cc(/C=C2\C(=O)Nc3ncc(Br)cc32)cc(Br)c1O | -1.51% | 2.49% | 10.7% | 0.75% | 6.48% | 5.88% | 3.92% | 1.5% | 2.07% | 3.21% | 3.65% | 2.75% | 10.6% | -0.76% | 2.08% | -0.74% | 0.61% | 2.99% | 4.29% | 1.88% |
| CC1=C(C(=O)Nc2ccc3[nH]nc(C)c3c2)C(c2ccc(C(F)(F)F)cc2)CC(=O)N1 (stereo not given) | -6.56% | 3.36% | 17% | -2.44% | 4.58% | 3.23% | 23.5% | 1.29% | 2.32% | 1.88% | 5.65% | 3.33% | 1.65% | 2.76% | 5.52% | 4.19% | 1.96% | 1.79% | 1.92% | 2.05% |
| Cc1c2ccc(N(C)c3ccnc(Nc4cccc(S(N)(=O)=O)c4)n3)cc2nn1C | 1.26% | 5.04% | 56.5% | -1.19% | 17% | 13.8% | 51.2% | -2.88% | 1.31% | 5.79% | 19% | 11.4% | 65% | -3.87% | 0.64% | 3.16% | 11.9% | 5.08% | 3.69% | 3.44% |
| COc1cccc(Nc2nccc(-c3cnn4ncccc34)n2)c1 | 11.4% | 2.91% | 14% | 9.52% | 21.8% | 1.39% | 10.1% | 0.35% | 4.57% | 4.74% | 11.8% | 0.85% | 4.16% | -2.03% | 5.8% | 2.1% | 9.34% | 1.66% | 3.56% | 1.52% |
| COC(=O)Nc1nc2ccc(Oc3ccc(NC(=O)Nc4cc(C(F)(F)F)ccc4F)cc3)cc2s1 | 46.6% | 0.64% | 3.2% | 0.05% | 2.68% | 1.06% | 0.36% | -0.69% | -0.85% | 4.36% | 33.4% | 62.7% | 83.6% | 1.66% | 3.16% | -2.69% | 2.24% | -1.23% | 1.41% | 0.17% |
| COc1ccc2ncn(-c3cc(O[C@H](C)c4ccccc4C(F)(F)F)c(C(N)=O)s3)c2c1 | 1.8% | -0.74% | 2.3% | -0.1% | 1.93% | -0.2% | -0.61% | -0.76% | -0.74% | -1.23% | -2.18% | -0.82% | -2.22% | 0.37% | 2.93% | -1.19% | 1.03% | -0.87% | 0.54% | -1.45% |
